# Only some compounds are listed: those with a hit (about 17% of all), similar ones and a draw of the others.
# ClpP mod: qHTS Assay for Activators of ClpP. ATP-dependent Clp protease proteolytic subunit (Bacillus subtilis (strain 168)), P80244. purified B. subtilis ClpP, FRET peptide cleavage, 20 min. Potency, µM (doses to about 57.5 µM), for the others: at the highest dose activity change, negative = active. 340,000 compounds, 1.9% hits; active means well fitted falling curve with a large enough effect; inconclusive means small, poorly fitted or top-dose-only effect; inactive means no such curve, though single readings can be large or run the other way; further: the source files actives as falling curves though it sought activators and does not explain the sign; nearly all actives have a fitted effect of over 65% in size
# Target sequence (P80244 whole entry, looked up): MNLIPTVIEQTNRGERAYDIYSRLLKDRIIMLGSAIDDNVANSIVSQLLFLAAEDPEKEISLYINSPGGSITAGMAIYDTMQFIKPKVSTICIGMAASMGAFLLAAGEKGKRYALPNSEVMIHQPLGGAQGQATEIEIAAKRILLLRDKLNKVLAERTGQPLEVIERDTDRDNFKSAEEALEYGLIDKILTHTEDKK
#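 Buffer: 100 mM Tris/HCl pH8, 100 mM KCl, 0.05% low protease BSA, 2.5% glycerol, 0.01% Tween-20. ClpP 10 microg/mL final; 20 min RT; delta FRET normalized to ADEP and DMSO controls.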
# DT40 TDP1 CPT: growth inhibition of DT40 Tdp1-/-;hTDP1 cells with camptothecin (screen for TDP1 inhibitors); Potency, µM (top dose mostly 46.2 µM), for the others: at the highest dose activity change, negative = growth inhibition, hits mostly inhibitors; 420,000 compounds, 12% hits; chicken DT40 Tdp1-/-;hTDP1 cells + 20 nM CPT, ATP luminescence, 48 h; further: on the % scale 0 is the no-effect control and ±100 the full control effect; nearly all actives have a fitted effect of over 55% in size
#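 Cell growth measured by CellTiter-Glo luminescence after a minimum 48 h, 37 C compound exposure with 20 nM CPT in Tdp1-knockout DT40 cells stably expressing hTDP1, seeded 400/well; qHTS titration format.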
# DT40 TDP1 no CPT: qHTS for Inhibitors of human tyrosyl-DNA phosphodiesterase 1 (TDP1): qHTS in cells in absence of CPT | DT40 Tdp1-/- hTDP1 cells, no CPT, ATP luminescence, 48 h | Potency, µM (highest dose often 46.2 µM), inactives show top-dose activity change, negative = growth inhibition, most hits filed as inhibitors | 420,000 compounds, 15% hits; further: on the % scale 0 is the no-effect control and ±100 the full control effect; nearly all actives have a fitted effect of over 55% in size
#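 Compound effects on proliferation are scored in DT40 Tdp1-/-;hTDP1 cells in the absence of CPT. ATP levels (CellTiter-Glo luminescence) are recorded after a ≥48 hr, 37 °C incubation.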
# TDP1 inh: blocks human tyrosyl-DNA phosphodiesterase 1; Q9NUW8; 350,000 compounds, 0.28% hits; Potency, µM (highest dose often 130 µM), without a hit: at the top dose activity change, negative = inhibition, usual class: inhibitors; recombinant TDP1, AlphaScreen DNA substrate cleavage; further: on the % scale 0 is the no-effect control and ±100 the full control effect; nearly all actives have a fitted effect of over 40% in size
#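 Signal: AlphaScreen proximity between streptavidin donor and anti-FITC acceptor beads on intact substrate. Reaction: Tdp1 1 nM, substrate 15 nM final, 5 min RT after 15 min compound preincubation.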
# The depositor's hits bear a star; ? = inconclusive; / = no result given; [ ] = remark or other dose. Unless noted, the call rests on the fitted dose curve; in most records, active means well fitted curve in the direction sought with a large enough effect; inconclusive means small, poorly fitted or top-dose-only effect, or another doubt; inactive means no such curve, though single readings can be large; an effect the other way counts as inactive or inconclusive. Potency means the concentration at half of the fitted maximal effect.
SMILES,ClpP mod,DT40 TDP1 CPT,DT40 TDP1 no CPT,TDP1 inh
Cc1ccccc1Oc1ccc2c(c1)[C@@H]1C[C@H](N(C)C(=S)Nc3ccc(F)cc3)[C@H]([C@H](C)O)C(=O)N1CC2,-15%,21µM*,?,/
CCNc1ncc2nc(-c3cccc(C#N)c3)c(=O)n(C)c2n1,/,4%,-4%,/
Cc1nc2ccccc2c(=O)n1-c1ccc(NC(=O)C(F)(F)F)cc1,-5%,-21%,-18%,-3%
CCC(C)C(=O)N1CCCC(c2nc(-c3cccs3)no2)C1 (stereo not given),0%,-21%,?,2%
COc1cc(NC(=S)N2CCN(S(C)(=O)=O)CC2)cc(OC)c1,0%,-8%,29%,2%
O=C(N/N=C/c1cccc(NC(=O)c2ccc(Cl)cc2)c1)c1ccc(O)cc1,0%,?,15µM*,/
CN(N)c1nc2ccccc2nc1C(F)(F)F,/,?,?,-5%
CN1CCc2c(sc3c2C(=O)NC(c2ccco2)N3)C1 (stereo not given),28µM*,-16%,-2%,6%
C(=C\c1ccccc1)/CN1CCN(C(c2ccnc3ccccc23)c2nnnn2C2CCCCC2)CC1 (stereo not given),0%,23µM*,18µM*,/
Cc1ccc(NCc2nnc(SCC(=O)c3ccccc3)n2Cc2ccco2)c(C)c1,-4%,?,16µM*,5%
COc1ccc(CCNC(=O)c2cnc3sc(N4CCOCC4)nn3c2=O)cc1,28µM*,?,?,-4%
Cc1ccccc1-c1nc(CS(=O)CC(=O)NCCc2ccc(Cl)cc2)c(C)o1 (stereo not given),-2%,16µM*,?,6%
Cc1ccc(S(=O)(=O)N(C)c2ccc(C(=O)NCC(c3cccs3)N3CCOCC3)cc2)cc1 (stereo not given),-27%,21µM*,?,1%
O=[N+]([O-])c1cc(CN2CCN(c3cccc(C(F)(F)F)c3)CC2)c2cccnc2c1O,/,0.92µM*,1.5µM*,12%
O=C(Cc1ccccc1)N[C@@H](Cc1ccccc1)c1nc2ccccc2[nH]1,-8%,?,23µM*,0%
CCCC(=O)N1CCC1(C)C(=O)Nc1cccc(F)c1 (stereo not given),0%,-25%,-20%,/
CC1CCCCN1S(=O)(=O)c1ccc(S(=O)(=O)N2CCN(C)CC2)cc1 (stereo not given),/,-1%,-7%,1%[0.0935 µM]
CCOC(=O)c1ccc(OC(=O)c2cn(-c3ccc(C)cc3)c(=O)c3ccccc23)cc1,-21%,16µM*,?,-1%
CCCC[n+]1c2ccccc2cc2ccccc21,5%,2.3µM*,2.1µM*,/
CCCC(=O)N1CCN(c2ccc([N+](=O)[O-])cc2Cl)CC1,3%,?,?,2%
Cc1nc(NC(=O)c2ccc(Cl)cc2)sc1-c1csc(Nc2cccc(F)c2)n1,/,/,/,9%
CN(Cc1ccccc1)S(=O)(=O)c1cccs1,-2%,-28%,-24%,7%
Cc1ccc(C=Nc2ccccc2C(N)=O)cc1,32µM*,2.8µM*,3.2µM*,-1%
COc1ccc(OCCNC(=S)Nc2cccc3ccccc23)cc1,-2%,-21%,23µM*,8%
COc1cccc(C(C)=NNc2ccc([N+](=O)[O-])cc2[N+](=O)[O-])c1OC,0%,?,21µM*,/
COc1ccc(/C=C\C(=O)NCC(=O)N/N=C/c2cccc(OC)c2O)cc1,0%,5.8µM*,2.6µM*,0%
CN(C(=O)COC(=O)c1ccc(-c2ccc(O)cc2)cc1)C1CCS(=O)(=O)C1 (stereo not given),-6%,-7%,12%,3%
CC1(C(=O)NS(=O)(=O)C2CC2)CCCN(C(=O)c2cccnc2Oc2ccccc2)C1 (stereo not given),-1%,?,1µM*,/
O/N=C(/C[n+]1ccsc1)c1ccc(I)cc1,-1%,5µM*,3.5µM*,/

# Assay outcomes (PubChem BioAssay)
